BioA inh: BioA (M. tuberculosis) enzyme inhibition | purified M. tuberculosis BioA enzyme, plate reader | AID 602481 | inhibition, % at 9.99 µM | actives 0.096% (n = 360,000); in the data active means inhibition above about 40%
Y pestis TopoI: Y. pestis Topo-I inhibition via cleavage products. Y. pestis Topo-I cleavage product accumulation, plate reader. activity, % at 10 µM. actives 0.064% (n = 360,000). AID 504884; in the data active means activity above about 50%, passing the limit was not always enough
PfHsp40 rescue: compounds rescuing yeast from Plasmodium falciparum HSP40 toxicity. growth rescue, % at 12.5 µM. actives 0.68% (n = 340,000). S. cerevisiae expressing PfHsp40, growth rescue, ATP luminescence; in the data active means growth rescue above about 28%, passing the limit was not always enough;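 further: yeast W303a lacking pdr1 and pdr3 grown in galactose medium; growth measured after three days at 30 °C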
MazEF act: increases E. coli MazEF RNase cleavage of RNA | FAM/BHQ RNA-DNA oligo cleavage fluorescence, 5 h | actives 0.32% (n = 350,000) | P0AE70 | activation, % at 20 µM; in the data active means activation above about 50%
Target sequence (P0AE70 whole entry, looked up): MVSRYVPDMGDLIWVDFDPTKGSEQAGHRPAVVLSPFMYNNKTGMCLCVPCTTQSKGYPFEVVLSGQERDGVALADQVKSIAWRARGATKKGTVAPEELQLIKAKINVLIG
3CLpro inhibitor: SARS-CoV 3CLpro protease inhibition; recombinant SARS-CoV 3CLpro, quenched FRET peptide cleavage; actives 0.14% (n = 290,000); AID 1706; P0C6X7; inhibition, % at 6 µM; in the data active means inhibition above about 12%
BJeLR lethal: BJeLR cell viability loss | BJeLR (HRASV12) viability, CellTiter-Glo ATP luminescence, 48 h | inhibition, % (test concentration not listed) | actives 0.17% (n = 300,000) | AID 1554; in the data active means inhibition above about 50%
The depositor's hits bear a star; · = not tested or not shown. In the library only some 1.1% were active in any assay of this set; here they are far more common.

SMILES | BioA inh | Y pestis TopoI | PfHsp40 rescue | MazEF act | 3CLpro inhibitor | BJeLR lethal
COc1cccc(S(=O)(=O)N(C)C[C@@H]2Oc3ncc(C#CC(C)C)cc3C(=O)N([C@H](C)CO)C[C@H]2C)c1 | 1 | · | · | · | · | ·
COc1ccc(-c2cc(=O)oc3c(C)c(OC(C)C(C)=O)ccc23)cc1 (stereo not drawn) | 1 | 31 | 4 | 1 | 1 | 13
CN(CC(=O)Nc1ccccc1)CC(=O)Nc1ccccc1Cl | 0 | 2 | 1 | -8 | 2 | -6
COc1ccc(C(=O)CSc2nnc(CNc3ccc(C)cc3C)o2)cc1 | 0 | -5 | 1 | 2 | 0 | -3
S=C(NCCCn1ccnc1)Nc1cccc(Cl)c1 | 2 | 5 | 35* | 1 | -5 | 9
Cc1ccc(C(=O)c2c3ccccc3[n+]([O-])n2[C@@H](C)C(N)=O)cc1 | -1 | -5 | -1 | 8 | · | -1
C[C@@H]1CCCCO[C@H](CN(C)C(=O)c2ccncc2)[C@H](C)CN([C@H](C)CO)C(=O)c2cc(NS(C)(=O)=O)ccc2O1 | 2 | · | · | · | · | ·
Clc1ccc(SCCCCn2ccnc2)cc1 | · | 14 | 1 | 11 | 3 | 0
CCOc1cccc(/C=C/c2ccc3cccc(O)c3n2)c1OC | 0 | -8 | 168* | -9 | -2 | 10
CCN1C(=O)[C@@H]2Cc3c([nH]c4ccccc34)C(c3cc(OC)c(OC)c(OC)c3)N2C1=S (stereo partly drawn) | -3 | 15 | 0 | -150 | 0 | -1
COc1ccccc1C1CCN(C(=O)C2CCCCC2)CC1 | 0 | 27 | 0 | -2 | 1 | 2
COc1cccc(CNC(=O)C[C@@H]2C=C[C@@H](NC(=O)C3CC3)[C@H](CO)O2)c1 | -2 | · | · | · | · | ·
CC1(C)CC(=O)C(C2C3=C(CC(C)(C)CC3=O)Oc3c(Br)cc(Br)cc32)=C(O)C1 (stereo not drawn) | -1 | 13 | 55* | 0 | 7 | 2
O=S(=O)(c1ccc2c(c1)OCCO2)N1CCN(c2cccc(Cl)c2)CC1 | 0 | -7 | 11 | 5 | 2 | 15
CC(C)CC(NC(=O)CCCNC(=O)CCC(=O)OC1O[C@H]2OC3(C)CC[C@H]4[C@H](C)CCC(C1C)C24OO3)C(=O)O (stereo partly drawn) | -3 | -5 | 196* | -4 | 0 | -3
CCc1ccc(Nc2nc(N)nc(CSc3nnnn3-c3ccccc3)n2)cc1 | -2 | 53* | 0 | -33 | -3 | -8
COc1ccc(NS(=O)(=O)c2ccc3c(c2)[C@H]2C=CC[C@H]2[C@@H](c2ccc(C(=O)O)cc2)N3)cc1 | 2 | -25 | 0 | -18 | 2 | 6
C[C@@H]1CCCCO[C@@H](CN(C)C)[C@H](C)CN([C@H](C)CO)C(=O)c2cc(NS(=O)(=O)c3ccccc3)ccc2O1 | -2 | · | · | · | · | ·
COc1cc(C(C)=O)ccc1Oc1ncnc2c1cnn2-c1ccccc1 | 0 | 3 | -1 | 60* | -1 | 1
COc1ccccc1C#Cc1cnc2c(c1)C(=O)N([C@@H](C)CO)C[C@@H](C)[C@H](CN(C)C(C)=O)O2 | 1 | · | · | · | · | ·
C/C=C/c1cccc(-c2nc(C(=O)NCc3ccccc3)cc3c2[C@@H](CCO)N([S@](=O)C(C)(C)C)C3)c1 | 8 | · | · | · | · | ·
CC/C(=N/NC(=O)c1ccccc1O)c1c(C)[nH]n(-c2ccccc2)c1=O | 4 | -7 | 399* | -4 | · | 4
COc1cccc(CSc2nnc(-c3ccncc3)n2N)c1 | 0 | 10 | 45* | 0 | 0 | 4
COCC(=O)N1C[C@H](C)[C@@H](OC)CN(C)C(=O)c2cc(NC(=O)c3cc(C)on3)ccc2OC[C@@H]1C | -2 | · | · | · | · | ·
COc1ccc(NC(=O)Cc2ccc(-c3ccccc3)cc2)cn1 | · | 1 | 86* | -1 | 3 | 6
Cc1cc(C)c(C)c(OCCOCCN2CCN(C)CC2)c1 | · | 1 | 123* | 4 | -4 | -1
COC(=O)C1=C(C)N(C)C(=O)NC1c1cc2c(cc1[N+](=O)[O-])OCO2 (stereo not drawn) | · | -5 | 35* | -44 | -1 | 2
COc1ccc(N(C(=O)c2ccncc2)S(=O)(=O)c2ccc(Cl)cc2)cc1 | 2 | 6 | 141* | 2 | 0 | 2
CCN(Cc1ccccc1)C(=O)CSc1nc(C)cc(C)c1C#N | 2 | 33 | 129* | 6 | -1 | -6
